# Measured values: PubChem BioAssay AID504773 (Broad Institute, 2011)
# Results with a measured potency or affinity are listed apart. Calls of active or inactive are those of the source.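 The calls were made as follows: active = polarization signal falls with dose and the fitted half-maximal concentration is at or below ten times the sample's top valid dose; inconclusive = flat curve at 30 to 70% inhibition, or poor fit; inactive = signal rises, flat within 30%, or potency beyond limit.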
# Target: Golgi-associated PDZ and coiled-coil motif-containing protein (Homo sapiens) (UniProt Q9HD26)
# Assay: potency against CAL PDZ-peptide interaction – biochemical, fluorescence polarization, Cerulean-tagged CAL PDZ, cherry-picks, dose response (AID 504773)
# Settings: CAL PDZ-peptide binding, 1 h; series mostly up to 50 µM
row,Compound,outcome
1,CC(=O)Nc1ccc(Nc2ccc3nonc3c2[N+](=O)[O-])cc1,inactive
2,COc1ccc(Cl)cc1C(=O)Nc1ccc2c(c1)OCCO2,inactive
3,O=C(OCC(=O)N1CCc2ccccc2C1)c1cccnc1Cl,inactive
4,COc1ccc(NC(=O)c2cnn(-c3ccccc3)c2C)c(OC)c1,inactive
5,NC(=O)C1CCN(c2ncccc2[N+](=O)[O-])CC1,inactive
6,C(=C/c1nccc2c1[nH]c1ccccc12)/c1ccc2c(c1)OCO2,inactive
7,COc1cccc(NC(=O)N2CCCCCC2)c1,inactive
8,CCOc1ccccc1CN1CCC(n2nccc2NC(=O)C2CCCC2)CC1,inactive
9,CSc1ccccc1NC(=O)c1ccccc1,inactive
10,COc1ccc(C(=O)N2CCCc3ccccc32)cc1Br,inactive
11,CCCCOc1ccc(C(=O)N2CCNC(=O)C2CC(=O)OC(C)C)cc1 (stereo unspecified),inactive
12,Cc1c(Cl)c(C(F)(F)F)nn1CC(=O)NCc1ccco1,inactive
13,COc1cc(Cl)c(CN2CCCC(CO)(Cc3cccc(Cl)c3)C2)cc1OC (stereo unspecified),inactive
14,CN1CC(=O)N(CC(=O)Nc2ccc(Br)cc2F)C1=O,inactive
15,O=C(NC12CC3CC(CC(C3)C1)C2)c1ccco1,inactive
16,Cc1cc(C)c(S(=O)(=O)NCc2ccc3c(c2)OCO3)c(C)c1,inactive
